High-throughput results as filed in PubChem BioAssay.
sPLA2-III inh: human group III sPLA2 inhibitors, primary screen, biochemical, QFRET, BODIPY PC-A2 liposome substrate; Group 3 secretory phospholipase A2 (Homo sapiens), Q9NZ20; hit rate 0.56% among 370,000; inhibition, % at 12.2 µM; QFRET BODIPY PC-A2 liposome hydrolysis, fluorescence;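 active means inhibition above mean plus 3 SD of compounds lying within the high and low control bounds, cut at about 19% in these data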
PLC-gamma1 inh: PLC-gamma1 enzyme inhibitors, primary screen, biochemical, fluorescence, purified enzyme; fluorogenic substrate; 1-phosphatidylinositol 4,5-bisphosphate phosphodiesterase gamma-1 (Homo sapiens), P19174; hit rate 0.84% among 370,000; inhibition, % at 12.2 µM; in the data active means inhibition above about 9.5%
CR mimetic SO: reduction of superoxide in aged yeast, primary screen, HTS; S. cerevisiae aged cells, superoxide DHE fluorescence; active compounds read low; superoxide response (% of plate mean), % at 10 µM; hit rate 0.18% among 330,000; AID 2690, 2010;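 active means superoxide response under a set limit, about three screen SD below normal, cut at about 65% in these data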;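 further: yeast aged for seven days with compound at 30 °C before DHE staining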
HIF act: HIF pathway transcriptional activators, primary screen, cell-based, U2OS HRE-luciferase, luminescence; U2OS HRE-luciferase reporter; normalized: DMSO 0%, desferrioxamine 100%; activation, % at 7.5 µM (by protocol); AID 1910, 2009; hit rate 0.32% among 300,000;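 active means mean activation of at least 10% of the iron chelator positive control signal, with at least half of replicates also reaching 10%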
AHR activator: AHR activators, primary screen, cell-based, luminescence, luciferase reporter, human; Aryl hydrocarbon receptor (Homo sapiens), P35869; AHR-responsive luciferase reporter cells; activation, % at 5 µM; hit rate 2.5% among 320,000; AID 2796, 2010; in the data active means activation above about 47%
PLCb3 inh: human PLC-beta3 inhibitors, primary screen, biochemical, fluorescence. 1-phosphatidylinositol 4,5-bisphosphate phosphodiesterase beta-3 (Homo sapiens), Q01970. hit rate 0.18% among 370,000. inhibition, % at 12.2 µM. Purified PLC-beta3, fluorogenic substrate; in the data active means inhibition above about 11%
Hits are given with their value; 0 = inactive; - = not tested or not shown. This is a sample that favours compounds with a hit; in the whole collection about 3.9% have one here.

SMILES	sPLA2-III inh	PLC-gamma1 inh	CR mimetic SO	HIF act	AHR activator	PLCb3 inh
OC1=C(O)c2nc3cc(F)ccc3nc21	0	0	0	0	0	0
COCCNC(=O)C1CCCN(C(=O)c2csc3ccccc23)CC1 (configuration not stated)	0	0	-	-	-	0
Cc1cccc(/C(N)=N/OC(=O)c2ccc(Br)o2)c1	0	0	0	0	71	0
COc1ccccc1CCCNC(=O)C1CCC(=O)N(CCCN2CCCC2=O)C1 (configuration not stated)	0	0	0	0	0	0
Cc1cccc2c3nc4ccccc4nc3n(C)c12	0	0	0	0	69	0
Cc1ccc(/C=C/C(=O)Nc2cccc(S(=O)(=O)N3CCOCC3)c2)o1	0	0	0	0	58.5	0
COc1ccc2oc(=O)c(/C(C)=N/Nc3ccccc3)cc2c1	0	0	0	0	61	0
O=C(Nc1ccccc1)OCCN1C(=O)CCC12CCC(c1ccc(Cl)cc1)CC2 (configuration not stated)	0	0	-	-	-	0
COc1cccc(N2CCN(c3ccc4nnc(CCC(=O)Nc5ccc(C)cn5)n4n3)CC2)c1	-	-	0	0	0	-
COC(=O)[C@]12C[C@H](CC(=O)NCc3cccc4ccccc34)C(=O)N(Cc3ccc(Cl)cc3Cl)C1=C[C@H](C(C)C)O[C@@H]2C1CC1	0	0	-	-	-	0
COc1ccc(OC)c(/C=C/c2ccnc3ccccc23)c1	0	0	-	-	-	0
CCNS(=O)(=O)c1ccc2c(c1)NCC2	0	0	0	0	0	0
Cc1ccn(CC(=O)N2CCCC(C(=O)c3cccc4ccccc34)C2)n1 (configuration not stated)	0	0	0	0	0	0
COc1cccc(N=Nc2ccc3ccccc3c2O)c1	0	0	0	0	78.0	0
Nc1nccnc1C(=O)OCC(=O)Nc1ccc2[nH]c(=O)[nH]c2c1	0	0	0	0	0	0
COc1ccc(CCNC(=O)COC(=O)CCC(=O)c2ccc(F)cc2)cc1OC	0	0	0	299	0	0
CNc1nc(Nc2ccc(C)c(Cl)c2)c2cnn(C)c2n1	0	0	0	0	0	0
Cn1c(C(=O)NC2CCCCCC2)cc2c(=O)n(C)c3ccccc3c21	0	0	0	0	51.0	0
N#Cc1cccc(Cn2ccc3ccc(-c4ccc5ccn(Cc6ccccc6)c5c4)cc32)c1	0	0	-	-	-	0
O=C(Cn1c(-c2cncs2)nc2ccccc21)NC1CCCCC1	0	0	-	-	-	0
Cc1cccc(Nc2nnc(SCC(=O)NCc3cccs3)s2)c1	0	0	0	0	0	0
CCc1ccc(C(=O)CSc2n[nH]c(C)n2)cc1	0	0	0	0	56	0
Cc1ccc2c(c1)N(CCCC(=O)N(C)Cc1ccc(F)cc1)C(=O)CO2	0	0	-	-	-	0
Cc1ccc2[nH]c(CNC(=O)c3ccc(F)cc3)cc2c1	0	0	0	0	65	0
CCCC(=O)NC(c1ccc2c(c1)OCO2)c1cc(Cl)c2cccnc2c1O (configuration not stated)	-	-	0	12	0	-
SMILES	sPLA2-III inh	PLC-gamma1 inh	CR mimetic SO	HIF act	AHR activator	PLCb3 inh
O=S(=O)(Nc1ccccc1)c1cccc2nonc12	0	0	0	0	0	0
CCN(CC)C(=O)c1ncn2c1C(=O)NC[C@@H]2C	0	0	-	-	-	0
Cc1cc(C)c2nc(-c3ccccn3)cc(C(=O)NCc3ccco3)c2c1	0	0	0	0	69	0
CN(CC(=O)Nc1ccccc1C(F)(F)F)C(=O)CN1C(=O)C2CCCCC2C1=O (configuration not stated)	0	0	0	0	0	0
O=C(Nc1ccc([N+](=O)[O-])cc1)N1CCc2ccccc2C1	0	0	0	0	0	0
COc1ccccc1NC(=O)CSc1nc2n[nH]c(C)c2c(=N)n1-c1ccccc1Cl	0	0	0	0	75	0
Nc1c(C(=O)N/N=C/c2ccccc2Cl)oc2nc(-c3ccccc3)cc(-c3ccco3)c12	0	0	0	0	49.9	0
Cc1cc(C)c2cc(C(=O)Nc3ccccc3)[nH]c2c1	0	0	0	0	47.2	0
O=S(=O)(c1ccc(C(F)(F)F)cc1)N1CCCc2nc(-c3ccc(Br)cc3)ccc21	0	0	-	-	-	0
Cc1ccc(S(=O)(=O)N2CCN(C(=O)COC(=O)COc3ccc(Cl)cc3)CC2)c(C)c1	0	13.4	-	-	-	0
C=CCn1c(-c2sc3nc(C)cc(C)c3c2N)n[nH]c1=S	0	0	0	0	100.4	0
Cc1cccc(N2CCN(C(=O)c3cc4c(=O)n(C)c5ccccc5c4n3C)CC2C)c1 (configuration not stated)	-	-	0	0	67.9	-
Cc1nc(C(F)(F)F)nc(Nc2ccc(Br)cc2)c1C#N	0	0	0	0	51	0
COc1cccc(CNC(=O)CCCn2c(=S)[nH]c3cc4c(cc3c2=O)OCO4)c1	0	0	0	28.8	0	0
Clc1ccc(CSc2ccc(-c3ccccn3)nn2)cc1	0	0	0	24	0	0
COc1cccc(/C=N/NC(=O)CN(C)S(=O)(=O)c2ccccc2)c1OC	0	0	0	-	0	0
CCN1CCN(C(=O)N(CC(=O)Nc2ccc(C(N)=O)cc2)S(=O)(=O)c2ccc(C)cc2)CC1	0	0	-	0	-	0
CCOc1ccc2[nH]c3nc(SCC(=O)NCC4CCCO4)nnc3c2c1 (configuration not stated)	0	0	0	0	0	0
COCC1CCN(C(=O)c2cc(COc3ccc(OC)c4ccccc34)on2)C1 (configuration not stated)	0	0	0	0	0	0
Nc1c(C(=O)N/N=C/c2ccc(F)cc2)oc2nc(-c3ccccc3)cc(-c3ccco3)c12	0	0	0	0	56.9	0
Cc1sc2nc(SCC(=O)NCc3ccco3)[nH]c(=O)c2c1C	0	0	0	-	55	0
CCC(=O)n1nc(NCc2ccc(OC)c(OC)c2)nc1NCc1ccc(OC)c(OC)c1	0	0	0	226.9	0	0
O=C(N/C(=C\c1cccnc1)C(=O)N1CCC(O)CC1)c1ccccc1	0	0	0	0	0	0
Cc1cc(C)cc(C(=O)NC(=S)Nc2cccnc2)c1	0	0	0	0	0	0
Cc1cnc(NC(=O)c2sc(Nc3ccccc3)nc2N)o1	0	0	0	0	55	0
SMILES	sPLA2-III inh	PLC-gamma1 inh	CR mimetic SO	HIF act	AHR activator	PLCb3 inh
COC(=O)c1ccc(S(=O)(=O)N2CCC(NC(=O)Cc3cccc(C)c3)CC2)cc1	0	0	-	-	-	0
O=C(CSc1ccc(-c2ccc(F)cc2)nn1)NCCc1ccccc1	0	0	0	0	0	0
Cc1cc(C(=O)Nc2ccc(Cl)cc2)c2ccccc2n1	0	0	0	0	66	0
CCn1c(SCC(=O)Nc2nc(C)c(C)s2)nc2cccnc21	0	0	0	0	52.4	0
COc1cc(-c2nc(-c3ccc4c(c3)-c3ccccc3S4(=O)=O)c(-c3ccccc3)[nH]2)cc(OC)c1O	0	0	0	0	0	0
COC(=O)[C@]12C[C@H](CC(=O)NCCCN3CCCC3=O)C(=O)N(Cc3ccc(Cl)cc3Cl)C1=C[C@H](C(C)C)O[C@@H]2C1CC1	0	0	-	-	-	0
CCSc1ncc(/C=N/Nc2ccc(Cl)cc2)n1C	0	0	0	0	103	0
